# Experimental data taken from the supplement of paper PMC8728848.
# Only a selection was taken, and the strongest signals are over-represented in it overall.
# Experiments:
# Experiment in all cases: glycan array binding signal (z-score within array); higher = stronger binding
# Details in all cases: glycan notation: IUPAC condensed, linker removed; mutation: Q318A
# [1] = target: Fuc(a1-2)Gal(b1-3)GalNAc(b1-4)[Neu5Ac(a2-3)]Gal(b1-4)Glc
# Outline: (§1)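 Glycan array binding is given as a within-array Z-score, which can be read as non-binding when negative. The arrays, 3228 of them, came from the Consortium for Functional Glycomics database and were retained only where the protein sequence was available. Z-scores were averaged across arrays of the same protein sequence at different concentrations or buffers and across linkers.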
# [2] = target: Fuc(a1-2)Gal(b1-3)GlcNAc(b1-3)[Fuc(a1-2)Gal(b1-3)GlcNAc(b1-6)]GalNAc
# Outline: as §1
# [3] = target: Fuc(a1-2)Gal(b1-4)Fuc(a1-3)]GlcNAc(b1-2)Man(a1-3)[Fuc(a1-2)Gal(b1-4)[Fuc(a1-3)]GlcNAc(b1-2)Man(a1-6)]Man(b1-4)GlcNAc(b1-4)GlcNAc
# Outline: as §1
# [4] = target: Fuc(a1-2)Gal(b1-4)GlcNAc
# Outline: as §1
# [5] = target: Fuc(a1-2)Gal(b1-4)GlcNAc(b1-2)Man(a1-3)[Fuc(a1-2)Gal(b1-4)GlcNAc(b1-2)Man(a1-6)]Man(b1-4)GlcNAc(b1-4)GlcNAc
# Outline: as §1
# [6] = target: Fuc(a1-2)Gal(b1-4)GlcNAc(b1-3)Gal(b1-4)GlcNAc(b1-2)Man(a1-3)[Fuc(a1-2)Gal(b1-4)GlcNAc(b1-3)Gal(b1-4)GlcNAc(b1-2)Man(a1-6)]Man(b1-4)GlcNAc(b1-4)GlcNAc
# Outline: as §1
# [7] = target: Fuc(a1-2)[Gal(a1-3)]Gal(b1-4)GlcNAc(b1-2)Man(a1-3)[Fuc(a1-2)[Gal(a1-3)]Gal(b1-4)GlcNAc(b1-2)Man(a1-6)]Man(b1-4)GlcNAc(b1-4)GlcNAc
# Outline: as §1
# [8] = target: Fuc(a1-2)[GalNAc(a1-3)]Gal(b1-4)GlcNAc(b1-2)Man
# Outline: as §1
# [9] = target: Fuc(a1-2)[GalNAc(a1-3)]Gal(b1-4)GlcNAc(b1-3)Gal(b1-4)GlcNAc
# Outline: as §1
# [10] = target: Fuc(a1-2)[GalNAc(a1-3)]Gal(b1-4)GlcNAc(b1-3)GalNAc
# Outline: as §1
# [11] = target: Fuc(a1-3)[Gal(b1-4)]GlcNAc6S
# Outline: as §1
# [12] = target: Gal(a1-3)Gal(b1-4)GlcNAc
# Outline: as §1
# [13] = target: Gal(a1-4)Gal(b1-4)Glc
# Outline: as §1
# [14] = target: Gal(b1-3)GalNAc(b1-4)Gal(b1-4)Glc
# Outline: as §1
# [15] = target: Gal(b1-3)GlcNAc(b1-3)Gal(b1-4)GlcNAc(b1-3)Gal(b1-4)GlcNAc(b1-2)[Gal(b1-3)GlcNAc(b1-3)Gal(b1-4)GlcNAc(b1-3)Gal(b1-4)GlcNAc(b1-6)]Man(a1-6)[Gal(b1-3)GlcNAc(b1-3)Gal(b1-4)GlcNAc(b1-3)Gal(b1-4)GlcNAc(b1-2)Man(a1-3)]Man(b1-4)GlcNAc(b1-4)[Fuc(a1-6)]GlcNAc
# Outline: as §1
# [16] = target: Gal(b1-3)GlcNAc(b1-6)Gal(b1-4)GlcNAc
# Outline: as §1
# [17] = target: Gal(b1-3)GlcNAc(b1-6)[Gal(b1-3)]GalNAc
# Outline: as §1
# [18] = target: Gal(b1-4)Gal
# Outline: as §1
# [19] = target: Gal(b1-4)GlcNAc(b1-2)Man
# Outline: as §1
# [20] = target: Gal(b1-4)GlcNAc(b1-2)Man(a1-3)[Gal(b1-4)GlcNAc(b1-2)Man(a1-6)][GlcNAc(b1-4)]Man(b1-4)GlcNAc(b1-4)[Fuc(a1-6)]GlcNAc
# Outline: as §1
# [21] = target: Gal(b1-4)GlcNAc(b1-3)Gal(b1-4)GlcNAc(b1-3)Gal(b1-4)GlcNAc(b1-2)[Gal(b1-4)GlcNAc(b1-3)Gal(b1-4)GlcNAc(b1-3)Gal(b1-4)GlcNAc(b1-6)]Man(a1-6)[Gal(b1-4)GlcNAc(b1-3)Gal(b1-4)GlcNAc(b1-3)Gal(b1-4)GlcNAc(b1-2)Man(a1-3)]Man(b1-4)GlcNAc(b1-4)[Fuc(a1-6)]GlcNAc
# Outline: as §1
# [22] = target: Gal(b1-4)GlcNAc(b1-3)Gal(b1-4)GlcNAc(b1-3)Gal(b1-4)GlcNAc(b1-3)Gal(b1-4)GlcNAc(b1-3)Gal(b1-4)GlcNAc(b1-2)Man(a1-3)[Gal(b1-4)GlcNAc(b1-3)Gal(b1-4)GlcNAc(b1-3)Gal(b1-4)GlcNAc(b1-3)Gal(b1-4)GlcNAc(b1-3)Gal(b1-4)GlcNAc(b1-2)Man(a1-6)]Man(b1-4)GlcNAc(b1-4)[Fuc(a1-6)]GlcNAc
# Outline: as §1
# [23] = target: GalNAc(a1-3)GalNAc
# Outline: as §1
# [24] = target: GalNAc(b1-4)Gal(b1-4)Glc
# Outline: as §1
# [25] = target: GalNAc(b1-4)GlcNAc
# Outline: as §1
# [26] = target: Glc(a1-6)Glc(a1-6)Glc(a1-6)Glc
# Outline: as §1
# [27] = target: GlcNAc(b1-2)Man(a1-3)[GlcNAc(b1-2)Man(a1-6)]Man(b1-4)GlcNAc(b1-4)GlcNAc
# Outline: as §1
# [28] = target: GlcNAc(b1-2)[GlcNAc(b1-6)]Man(a1-6)[GlcNAc(b1-2)Man(a1-3)]Man(b1-4)GlcNAc(b1-4)[Fuc(a1-6)]GlcNAc
# Outline: as §1
# [29] = target: GlcNAc(b1-3)Gal(b1-4)GlcNAc(b1-6)[GlcNAc(b1-3)Gal(b1-3)]GalNAc
# Outline: as §1
# [30] = target: GlcNAc(b1-4)GlcNAc(b1-4)GlcNAc
# Outline: as §1
# [31] = target: GlcNAc(b1-6)Gal(b1-4)GlcNAc
# Outline: as §1
# [32] = target: Kdn(a2-3)Gal(b1-3)GalNAc
# Outline: as §1
# [33] = target: Man(a1-3)[Man(a1-6)]Man(a1-6)[Man(a1-3)]Man
# Outline: as §1
# [34] = target: Neu5Ac(a2-3)Gal(b1-3)GalNAc(b1-4)Gal(b1-4)Glc
# Outline: as §1
# [35] = target: Neu5Ac(a2-3)Gal(b1-3)GlcNAc(b1-2)[Neu5Ac(a2-3)Gal(b1-3)GlcNAc(b1-4)]Man(a1-6)[Neu5Ac(a2-3)Gal(b1-3)GlcNAc(b1-2)Man(a1-3)]Man(b1-4)GlcNAc(b1-4)GlcNAc
# Outline: as §1
# [36] = target: Neu5Ac(a2-3)Gal(b1-4)GlcNAc
# Outline: as §1
# [37] = target: Neu5Ac(a2-3)Gal(b1-4)GlcNAc(b1-2)Man
# Outline: as §1
# [38] = target: Neu5Ac(a2-3)Gal(b1-4)GlcNAc(b1-3)[Neu5Ac(a2-3)Gal(b1-4)GlcNAc(b1-6)]GalNAc
# Outline: as §1
# [39] = target: Neu5Ac(a2-3)Gal(b1-4)GlcNAc(b1-6)[Gal(b1-3)]GalNAc
# Outline: as §1
# [40] = target: Neu5Ac(a2-3)Gal(b1-4)[Fuc(a1-3)]GlcNAc(b1-2)Man
# Outline: as §1
# [41] = target: Neu5Ac(a2-3)Gal(b1-4)[Fuc(a1-3)]GlcNAc(b1-6)[Neu5Ac(a2-3)Gal(b1-3)]GalNAc
# Outline: as §1
# [42] = target: Neu5Ac(a2-6)Gal(b1-4)GlcNAc(b1-2)Man(a1-3)[Gal(b1-4)GlcNAc(b1-2)Man(a1-6)]Man(b1-4)GlcNAc(b1-4)GlcNAc
# Outline: as §1
# [43] = target: Neu5Ac(a2-6)Gal(b1-4)GlcNAc(b1-2)Man(a1-3)[Man(a1-6)]Man(b1-4)GlcNAc(b1-4)GlcNAc
# Outline: as §1
# [44] = target: Neu5Ac(a2-6)Gal(b1-4)GlcNAc(b1-2)[Neu5Ac(a2-6)Gal(b1-4)GlcNAc(b1-4)]Man(a1-3)[GlcNAc(b1-4)][Neu5Ac(a2-6)Gal(b1-4)GlcNAc(b1-2)[Neu5Ac(a2-6)Gal(b1-4)GlcNAc(b1-6)]Man(a1-6)]Man(b1-4)GlcNAc(b1-4)GlcNAc
# Outline: as §1
# [45] = target: Neu5Ac(a2-6)Gal(b1-4)GlcNAc(b1-3)Gal(b1-4)GlcNAc
# Outline: as §1
# [46] = target: Neu5Ac(a2-6)GlcNAc(b1-4)GlcNAc(b1-4)GlcNAc
# Outline: as §1
# [47] = target: Neu5Gc(a2-6)GalNAc
# Outline: as §1
binder,measurement,setting,value
"SUN4 (Saccharomyces cerevisiae), P53616 (protein) MGSSHHHHHHSSGLVPRGSHNGSIYGDLADFSGPYEKFEDGTIPCGQFPSGQGVIPISWLDEGGWSGVENTDTSTGGSCKEGSYCSYACQPGMSKTQWPSDQPSDGRSIGGLLCKDGYLYRSNTDTDYLCEWGVDAAYVVSELSNDVAICRTDYPGTENMVIPTYVQAGDSLPLTVVDQDTYYTWQGLKTSAAYYVNNAGISVEDACVWGSSSSGVGNWAPLNFGAGSSDGVAYLSLIPNPNNGNALNFNVKIVAADDSSTVNGECIYENGSFSGGSDGCTVSVTAGKAKFVLYN",glycan array binding signal (z-score),[1],-0.245
same,glycan array binding signal (z-score),[2],0.442
same,glycan array binding signal (z-score),[3],2.65
same,glycan array binding signal (z-score),[4],-0.67
same,glycan array binding signal (z-score),[5],-0.18
same,glycan array binding signal (z-score),[6],1.88
same,glycan array binding signal (z-score),[7],-0.077
same,glycan array binding signal (z-score),[8],-0.198
same,glycan array binding signal (z-score),[9],0.152
same,glycan array binding signal (z-score),[10],0.641
same,glycan array binding signal (z-score),[11],0.316
same,glycan array binding signal (z-score),[12],-0.246
same,glycan array binding signal (z-score),[13],2.25
same,glycan array binding signal (z-score),[14],-0.46
same,glycan array binding signal (z-score),[15],2.21
same,glycan array binding signal (z-score),[16],-0.212
same,glycan array binding signal (z-score),[17],-0.256
same,glycan array binding signal (z-score),[18],-0.573
same,glycan array binding signal (z-score),[19],0.857
same,glycan array binding signal (z-score),[20],-0.281
same,glycan array binding signal (z-score),[21],1.61
same,glycan array binding signal (z-score),[22],2.04
same,glycan array binding signal (z-score),[23],-1.37
same,glycan array binding signal (z-score),[24],1.66
same,glycan array binding signal (z-score),[25],0.304
same,glycan array binding signal (z-score),[26],0.21
same,glycan array binding signal (z-score),[27],-0.045
same,glycan array binding signal (z-score),[28],2.54
same,glycan array binding signal (z-score),[29],0.161
same,glycan array binding signal (z-score),[30],0.057
same,glycan array binding signal (z-score),[31],-0.7
same,glycan array binding signal (z-score),[32],-0.503
same,glycan array binding signal (z-score),[33],1.55
same,glycan array binding signal (z-score),[34],1.67
same,glycan array binding signal (z-score),[35],1.64
same,glycan array binding signal (z-score),[36],-0.355
same,glycan array binding signal (z-score),[37],0.689
same,glycan array binding signal (z-score),[38],2.5
same,glycan array binding signal (z-score),[39],-0.111
same,glycan array binding signal (z-score),[40],-0.965
same,glycan array binding signal (z-score),[41],3.41
same,glycan array binding signal (z-score),[42],-0.494
same,glycan array binding signal (z-score),[43],-1
same,glycan array binding signal (z-score),[44],-0.64
same,glycan array binding signal (z-score),[45],-0.838
same,glycan array binding signal (z-score),[46],-0.241
same,glycan array binding signal (z-score),[47],-0.69
